Experimental findings from PubChem BioAssay AID651871 (Sanford-Burnham Center for Chemical Genomics, 2012) are described below.

Where “and” joins values, the source holds several entries; their conditions need not be identical. Identical values can stand only once.

The subject of this experiment is HL-1. The experiment can be described thus: protection of cardiomyocytes from stress damage, SAR follow-up, cell-based, panel, H9c2 and HL-1, ATP luminescence, set 2 (AID 651871).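 Note: cells exposed to stressor for 2 h before ATP readout; reference of the scale not given here.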 The note with it: H9c2/HL-1 cardiomyocytes, 2-deoxyglucose stress, with 2-deoxyglucose, run 4, at 79 µM (top of the series).
Regarding `COc1ccc2nc(-c3cc(OC)c(OC)c(OC)c3)cc(C(=O)NCC(=O)Nc3ccc(C(C)=O)cc3)c2c1`, the activity (protection/inhibition) is 68.7%.

On to `CCOC(=O)c1cccc(NC(=O)CNC(=O)c2cc(-c3cc(OC)c(OC)c(OC)c3)nc3ccccc23)c1`, for which the activity (protection/inhibition) is 54.1%. `COc1ccc2c(c1OC)C(=O)N1c3ccccc3C(=O)N(Cc3cccc(Cl)c3Cl)C21` (stereo not drawn): the activity (protection/inhibition) was 33.5% and -8.11%.
